From PubChem
HCV inhibitor = blocks hepatitis C virus; Potency, µM (highest dose often 41.8 µM), inactives show at the highest dose activity change, negative = inhibition, hits mostly inhibitors; AID 651820; Huh7.5.1 HCVcc-Cre infection, luciferase reporter, 44 h; 3.4% of 340,000 active; further: potency means the concentration at half of the fitted maximal effect
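Seed cells (1,000/well) for 4 h; treat with compound and infect with HCVcc-Cre, moi about 0.5. Incubate 44 h, then detect luciferase activity.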
FMDV inh = blocks foot and mouth disease virus. Potency, µM (top dose mostly 57.9 µM), for inactives: at the top dose activity change, negative = inhibition, usual class: inhibitors. FMDV antiviral cell-based qHTS. AID 1159524. 1.2% of 410,000 active; calls by dose curve; tested in HEK293T cells; further: read-out not given here; potency means the concentration at half of the fitted maximal effect; nearly all actives have a fitted effect of over 45% in size
VACV Venus inh = inhibitors of vaccinia virus (Venus reporter). Vaccinia virus Venus reporter expression, fluorescence. Potency, µM (series often up to 36.5 µM), for the others: at the top dose activity change, negative = inhibition, most hits filed as inhibitors. 0.46% of 330,000 active; calls by dose curve; tested in A549 cells; further: potency means the concentration at half of the fitted maximal effect; nearly all actives have a fitted effect of over 30% in size
VACV mCherry inh = inhibitors of vaccinia virus infection (mCherry reporter signal); Vaccinia virus mCherry reporter infection, fluorescence; Potency, µM (top dose mostly 36.5 µM), for the others: top-dose activity change, negative = inhibition, most hits filed as inhibitors; 0.63% of 310,000 active; calls by dose curve; tested in A549 cells; further: potency means the concentration at half of the fitted maximal effect; nearly all actives have a fitted effect of over 35% in size
Sm TGR inh = blocks Schistosoma mansoni thioredoxin glutathione reductase; 3% of 360,000 active; Q962Y6; purified TGR, DTNB reduction, TNB absorbance 405 nm; Potency, µM (series often up to 114 µM), inactives show at the highest dose activity change, negative = inhibition, actives largely listed as inhibitors; further: potency means the concentration at half of the fitted maximal effect; nearly all actives have a fitted effect of over 60% in size
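TGR 20 nM + NADPH 100 uM (dispensed conc.), cpd preinc 15 min RT; start with NADPH (500 uM addition) then DTNB (15 mM addition). Kinetic TNB absorbance, 405 nm filter. Four-parameter Hill fit across titration.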
HCMV antiviral = inhibitors of human cytomegalovirus. activity change, negative = inhibition, % at 57.5 µM. 4.5% of 410,000 active. HFF cells, HCMV-luciferase reporter, 72 h; hits give low values; in the data active means activity change below about -60%; inconclusive means no clear call, values can overlap the other calls; inactive means above about -39%
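Screen run at 2 compound doses on HFFs infected with reporter HCMV, MOI 1 PFU/cell. Luciferase activity from cell lysates at 72 h post infection gave inhibition relative to buffer-only and Salinomycin wells.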
* hit, by the source's call; i = inactive; ? = inconclusive; . = not tested or not shown; + = active, no number; [ ] = dose if it differs, or a comment. Hits are enriched below; roughly 9.3% of the tested compounds scored in any of these assays. Unless noted, the call rests on the fitted dose curve; in most records, active means well fitted curve in the direction sought with a large enough effect; inconclusive means small, poorly fitted or top-dose-only effect, or another doubt; inactive means no such curve, though single readings can be large; an effect the other way counts as inactive or inconclusive. On the % scale 0 is the no-effect control and ±100 the full control effect.

SMILES	HCV inhibitor	FMDV inh	VACV Venus inh	VACV mCherry inh	Sm TGR inh	HCMV antiviral
CCOC(=O)/C(C)=N/Nc1nc(-c2ccc(NC(C)=O)cc2)cs1	?	-14.0%	11.3%	-28.5%	11.2µM*	14.5
Cc1c(Cl)cnn1CC(=O)NC1C(=O)N2C(C(=O)O)=C(CSc3nnnn3C)CSC12 (stereo not given)	14.2%	-5.1%	-7.6%	-0.6%	15.8µM*	-26.1
O=C(CSC(=S)N1CCCCC1)c1ccccc1	2.3%	-26.1%	-16.3%	i	.	?
CN1CC(=O)N(CC(=O)NCc2ccc3c(c2)OCO3)C1=O	14.2%	1.4%	-8.7%	i	0.4%	-102.0*
CC(NC(=O)C1CCC(C)(C(=O)O)C1(C)C)c1ccccc1 (stereo not given)	27.3%	7.8%	-4.2%	-13.6%	-17.3%	19.1
C=CCn1c(CNC(=O)c2ccco2)nnc1SCC(=O)N1c2ccccc2Sc2ccccc21	?	14.7%	-9.0%	-14.8%	35.5µM*	-6.4
COc1ccccc1NC(=O)CSc1nnc(NC(=O)Nc2ccc(C)cc2)s1	.	-7.9%	-14.9%[7.34 µM]	-6.3%[7.34 µM]	-6.0%	-86.1*
O=C(Nc1cccc2nsnc12)c1cc2c(cc1Cl)Sc1nccn1S2(=O)=O	9.3%	-5.7%	-5.8%	-23.0%	.	-8.4
Cc1ccc2nc(-c3ccc(NC(=O)Cc4cccs4)cc3)[nH]c2c1	11.2µM*	.	12.6µM*	?	-13.6%	25.1
C=C1CC(COc2ccc3c(C)c(Cl)c(=O)oc3c2)(c2ccccc2)OC1=O (stereo not given)	?	22.4µM*	11.2µM*	10µM*	.	-98.3*
CC(C)(C)OC(=O)NCCCCCc1nnc(SCc2ccc(F)cc2)o1	?	?	-4.4%[7.34 µM]	-5.9%[7.34 µM]	-7.9%	-66.8*
Cc1ccccc1CSc1ccc(S(=O)(=O)N2CCCC2)cn1	?	-23.8%	-10.1%	-23.8%	.	-5.9
O=C(CNCc1ccccc1Cl)Nc1ccccc1N1CCCCC1	?	-21.8%	5.5%	i	.	-12.5
CCOc1ccccc1NC(=O)Nc1ccc2c(c1)CCC2	12.6µM*	17.8%	.	.	-0.8%	16.7
Cc1ccc(C(=O)N/C(=C\c2ccc(-c3ccc(Br)cc3)o2)C(=O)NCCCN(C)C)cc1	2µM*	?	.	.	-29.7%	-100.6*
O=C(CCCN=C1NS(=O)(=O)c2ccccc21)OCc1ccc(F)cc1	-4.0%	-7.5%	-24.4%	-0.6%	-4.2%	-5.3
O=C(O)CCC(=O)N1CCN(S(=O)(=O)c2ccc3ccccc3c2)CC1	0.4%	9.3%	-10.1%	3.7%	-6.7%	?
CC(C)CCN1CCC[C@]2(N[C@H](c3ccc(C(F)(F)F)cc3)[C@@H]3C(=O)N(Cc4ccccc4)C(=O)[C@@H]32)C1=O	.	-16.6%	?	-11.5%	.	3.7
Cc1ccc(NC(=O)COc2ncnc3c(Cl)cc(Cl)cc23)cc1[N+](=O)[O-]	-4.6%	-18.6%	-7.1%	-1.7%	4.47µM*	2.3
CCc1ccc(/C=C2\SC(=S)N(CCC(=O)Nc3cc(C)on3)C2=O)cc1	5.8%	?	11.9%	i	-1.2%	?
CN(C)S(=O)(=O)c1ccc(N2CCCC2)c(C(=O)Nc2ccccc2)c1	5.6%	-19.3%	-14.1%	-17.4%	-2.1%	-67.4*
C[C@H](NC(=O)[C@@H]1Cc2ccccc2CN1C(=O)OC(C)(C)C)C(=O)NCc1ccco1	18.7%	0.0%	.	.	39.8µM*	-25.3
Cn1nc(C(F)(F)F)c(/C=N/OC(=O)c2ccccc2)c1Sc1ccc(Cl)cc1	?	?	-22.8%	.	-0.5%	-63.4*
CCCn1c(O)c(/C=C2\C=NN=C2c2ccccc2)sc1=S	10µM*	-9.1%	.	.	0.0%	-39.9
CCS(=O)(=O)Nc1cc(OC)c(OC)cc1Cc1nccc2cc(OC)c(OC)cc12	-0.7%	-7.4%	-9.9%	10.5%	-15.5%	70.5
SMILES	HCV inhibitor	FMDV inh	VACV Venus inh	VACV mCherry inh	Sm TGR inh	HCMV antiviral
CC1=Nc2cc(C(=O)NC3CCCC3)ccc2Sc2ccc(Br)cc21	.	-24.1%	?	?	-3.6%	-75.6*
O=C(NCC(NS(=O)(=O)OCC(Cl)(Cl)Cl)c1ccccc1)C(F)(F)F (stereo not given)	-16.9%	-8.2%	?	-14.3%	0.5%	-74.5*
O=[N+]([O-])c1ccc(-c2nc(Nc3cccc(O)c3)c3ccccc3n2)cc1	6.31µM*	?	.	.	-2.5%	-9.6
Cc1cc(C)cc(NC(=O)Nc2ccc3c(c2)N(C)C(=O)CS3)c1	-20.7%	?	-21.7%	-29.4%	-2.4%	6.6
Cc1ccc(CN(C)C(=O)C2CCCN2C(=O)c2cccs2)o1 (stereo not given)	9.0%	3.6%	.	.	7.94µM*	-27.9
O=C(NNc1ccccc1)C(=O)NNc1ccccc1	1.5%	8.8%	-14.4%	?	.	11.7
O=C(CSc1n[nH]c(-c2ccc(Cl)cc2Cl)n1)Nc1ccccn1	-29.0%	-26.7%	-13.3%	-26.7%	5.1%	-39.5
Cc1cccc(C)c1-n1nnnc1C(c1cccc2ccccc12)N1CCN(C/C=C/c2ccccc2)CC1 (stereo not given)	.	-20.4%	-13.5%	-4.7%	.	-6.6
CCOc1ccc2[nH]c(C)cc(=O)c2c1	15.7%	-20.7%	-3.9%	-9.0%	0.5%	12.6
Cc1ccc(/C=C2\CC(C)CC3=C2NC(=S)NC3c2ccc(C)cc2)cc1 (stereo not given)	?	-6.0%	-24.5%	?	15.8µM*	-23.1
Cc1ccc(-c2noc(CCCC(=O)NC3CCCCC3)n2)cc1	?	?	-19.7%	-24.6%	-9.5%	-77.0*
C=CC(=O)NC(NC(=O)C=C)c1ccccc1F	15.2%	-6.8%	?	7.94µM*	6.8%	-26.9
CCCc1cc(SCC(=O)Nc2c(C)n(C)n(-c3ccccc3)c2=O)n2c(nc3ccccc32)c1C#N	18.6%	24.0%	.	.	1.78µM*	96.8
COc1ccc(C2C=C(c3cccs3)Nc3nc(CCCO)nn32)cc1 (stereo not given)	.	.	.	.	39.8µM*	.
CC(=NNC(=S)N1CC2CCC(CC2)C1)c1ccccn1	.	-3.7%	?	?	.	-99.6*
COc1cccc(-c2nc(CS(=O)CC(=O)NCc3ccccc3Cl)c(C)o2)c1 (stereo not given)	?	14.2%	1.7%	-19.6%	31.6µM*	20.8
Cc1ccc(-c2onc(C)c2C)cc1S(=O)(=O)N1c2ccccc2CC1C (stereo not given)	.	?	-29.6%	?	4.1%	-38.8
COc1cccc(NC(=O)c2ccccc2NS(C)(=O)=O)c1	-7.8%	-10.3%	.	.	2.9%	77.8
CSc1ccccc1NC(=O)c1cc(S(=O)(=O)N(C)C)ccc1N1CCCC1	8.6%	-24.6%	-10.9%	-11.4%	-15.7%	-31.4
CSc1nc2nccc(-c3ccc(Cl)cc3)n2n1	7.1%	0.0%	-22.3%	.	-7.3%	-25.0
